Laboratory results: PubChem BioAssay AID1159580 (chemical genetic matrix, 2015)
Where “and” joins values, the source holds several entries; their conditions need not be identical. Identical values can stand only once. The campaign covered roughly 5,500 compounds. About 2,000 (36%) were called active. About 18% were inconclusive and are not listed. No stated cut-off is given here; in the data, active means normalized growth mostly below about 0.91 (no sharp cut-off); inconclusive means no clear call, values can overlap the other calls; inactive means mostly above about 0.92. This is one part of the list. More than one record can exist for a structure, and the calls need not agree.

Assay: chemical genetic growth profiling, strain panel (AID 1159580);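 further: tested at 20 µM; growth read once vehicle control cultures reached saturation at 30 °C; 1 = growth at the plate median or of vehicle wells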
Conditions: growth OD

Measured: normalized growth

CN1CCc2cccc3c2C1Cc1ccc(O)c(O)c1-3 (stereo not drawn)
active: S. cerevisiae deletion strains, locus YKL160W, strain elf1, stronger effect = lower value 0.871 | S. cerevisiae deletion strains, locus YLR027C, strain aat2, stronger effect = lower value 0.918 | S. cerevisiae deletion strains, locus YLR262C, strain YPT6 (second series), stronger effect = lower value 0.645 | S. cerevisiae deletion strains, locus YLR320W, strain mms22, stronger effect = lower value 0.8 | S. cerevisiae deletion strains, locus YLR342W, strain FKS1, stronger effect = lower value 0.855 | S. cerevisiae deletion strains, locus YMR058W, strain fet3, stronger effect = lower value 0.573 | S. cerevisiae deletion strains, locus YNL071W, strain lat1, stronger effect = lower value 0.627 | S. cerevisiae deletion strains, locus YNL209W, strain ssb2, stronger effect = lower value 0.808 | S. cerevisiae deletion strains, locus YNL248C, strain rpa49, stronger effect = lower value 0.858 | S. cerevisiae deletion strains, locus YOR070C, strain gyp1, stronger effect = lower value 0.864 | S. cerevisiae deletion strains, locus YOR083W, strain WHI5 (second series), stronger effect = lower value 0.815 | S. cerevisiae deletion strains, locus YOR083W, strain WHI5, stronger effect = lower value 0.875 | S. cerevisiae deletion strains, locus YOR106W, strain vam3, stronger effect = lower value 0.607 | S. cerevisiae deletion strains, locus YOR265W, strain rbl2, stronger effect = lower value 0.91 | S. cerevisiae deletion strains, locus YOR270C, strain vph1, stronger effect = lower value 0.597 | S. cerevisiae deletion strains, locus YPL051W, strain arl3, stronger effect = lower value 0.746 | S. cerevisiae deletion strains, locus YPL241C, strain CIN2, stronger effect = lower value 0.311
inactive: S. cerevisiae deletion strains, locus YKL009W, strain mrt4, stronger effect = lower value 1.01 | S. cerevisiae deletion strains, locus YKL068W, stronger effect = lower value 0.996 | S. cerevisiae deletion strains, locus YKL085W, strain MDH1 (second series), stronger effect = lower value 1 | S. cerevisiae deletion strains, locus YKL085W, strain MDH1, stronger effect = lower value 1 | S. cerevisiae deletion strains, locus YKL190W, strain CNB1, stronger effect = lower value 1.01 | S. cerevisiae deletion strains, locus YKR001C, strain vps1, stronger effect = lower value 1 | S. cerevisiae deletion strains, locus YKR026C, strain gcn3, stronger effect = lower value 1.01 | S. cerevisiae deletion strains, locus YKR091W, strain srl3, stronger effect = lower value 0.993 | S. cerevisiae deletion strains, locus YLL001W, strain dnm1, stronger effect = lower value 0.967 | S. cerevisiae deletion strains, locus YLL026W, stronger effect = lower value 0.988 | S. cerevisiae deletion strains, locus YLL041C, strain sdh2, stronger effect = lower value 0.995 | S. cerevisiae deletion strains, locus YLR039C, strain RIC1, stronger effect = lower value 1.04 | S. cerevisiae deletion strains, locus YLR058C, strain SHM2, stronger effect = lower value 1.01 | S. cerevisiae deletion strains, locus YLR102C, strain apc9, stronger effect = lower value 0.997 | S. cerevisiae deletion strains, locus YLR113W, strain HOG1, stronger effect = lower value 1.02 | S. cerevisiae deletion strains, locus YLR221C, strain rsa3, stronger effect = lower value 0.932 | S. cerevisiae deletion strains, locus YLR258W, strain gsy2, stronger effect = lower value 0.958 | S. cerevisiae deletion strains, locus YLR262C, strain YPT6, stronger effect = lower value 1.09 | S. cerevisiae deletion strains, locus YLR268W, strain sec22, stronger effect = lower value 1.01 | S. cerevisiae deletion strains, locus YLR330W, strain CHS5, stronger effect = lower value 1.01 | S. cerevisiae deletion strains, locus YLR342W, strain FKS1 (second series), stronger effect = lower value 1.02 | S. cerevisiae deletion strains, locus YLR357W, strain rsc2, stronger effect = lower value 0.889 | S. cerevisiae deletion strains, locus YLR370C, strain arc18, stronger effect = lower value 0.96 | S. cerevisiae deletion strains, locus YLR371W, strain rom2, stronger effect = lower value 0.996 | S. cerevisiae deletion strains, locus YLR384C, strain iki3, stronger effect = lower value 1 | S. cerevisiae deletion strains, locus YLR418C, strain cdc73, stronger effect = lower value 1.01 | S. cerevisiae deletion strains, locus YML016C, strain PPZ1, stronger effect = lower value 1.01 | S. cerevisiae deletion strains, locus YML032C, strain rad52, stronger effect = lower value 0.99 | S. cerevisiae deletion strains, locus YML120C, strain ndi1, stronger effect = lower value 0.993 | S. cerevisiae deletion strains, locus YML124C, strain tub3, stronger effect = lower value 0.99 | S. cerevisiae deletion strains, locus YMR078C, strain ctf18, stronger effect = lower value 0.988 | S. cerevisiae deletion strains, locus YMR125W, strain sto1, stronger effect = lower value 0.966 | S. cerevisiae deletion strains, locus YMR129W, stronger effect = lower value 1 | S. cerevisiae deletion strains, locus YMR205C, strain PFK2, stronger effect = lower value 0.93 | S. cerevisiae deletion strains, locus YMR223W, strain ubp8, stronger effect = lower value 0.994 | S. cerevisiae deletion strains, locus YMR231W, strain pep5, stronger effect = lower value 0.972 | S. cerevisiae deletion strains, locus YMR307W, strain GAS1, stronger effect = lower value 1.03 | S. cerevisiae deletion strains, locus YNL067W, strain RPL9B, stronger effect = lower value 0.998 | S. cerevisiae deletion strains, locus YNL128W, strain TEP1, stronger effect = lower value 1.01 and 0.937 | S. cerevisiae deletion strains, locus YNL153C, strain GIM3, stronger effect = lower value 1 | S. cerevisiae deletion strains, locus YNL175C, strain NOP13, stronger effect = lower value 0.96 | S. cerevisiae deletion strains, locus YNL183C, strain NPR1, stronger effect = lower value 0.984 | S. cerevisiae deletion strains, locus YNL197C, strain WHI3, stronger effect = lower value 0.931 | S. cerevisiae deletion strains, locus YNL224C, strain SQS1, stronger effect = lower value 1.05 | S. cerevisiae deletion strains, locus YNL233W, strain BNI4, stronger effect = lower value 1.01 | S. cerevisiae deletion strains, locus YNL250W, strain rad50, stronger effect = lower value 1.01 | S. cerevisiae deletion strains, locus YNL271C, strain bni1, stronger effect = lower value 0.985 | S. cerevisiae deletion strains, locus YNL298W, strain CLA4, stronger effect = lower value 0.992 | S. cerevisiae deletion strains, locus YNL307C, strain MCK1, stronger effect = lower value 0.991 | S. cerevisiae deletion strains, locus YNL322C, strain KRE1 (second series), stronger effect = lower value 1.01 | S. cerevisiae deletion strains, locus YNR049C, strain mso1, stronger effect = lower value 0.98 | S. cerevisiae deletion strains, locus YNR052C, strain pop2, stronger effect = lower value 0.987 | S. cerevisiae deletion strains, locus YOL006C, strain TOP1, stronger effect = lower value 0.926 | S. cerevisiae deletion strains, locus YOL012C, strain htz1 1.12 | S. cerevisiae deletion strains, locus YOL147C, strain pex11, stronger effect = lower value 0.992 | S. cerevisiae deletion strains, locus YOR001W, strain rrp6, stronger effect = lower value 0.944 | S. cerevisiae deletion strains, locus YOR061W, strain CKA2, stronger effect = lower value 1.02 | S. cerevisiae deletion strains, locus YOR069W, strain VPS5, stronger effect = lower value 1.01 | S. cerevisiae deletion strains, locus YOR080W, strain dia2, stronger effect = lower value 0.993 | S. cerevisiae deletion strains, locus YOR136W, strain idh2, stronger effect = lower value 0.987 | S. cerevisiae deletion strains, locus YOR144C, strain elg1, stronger effect = lower value 0.998 | S. cerevisiae deletion strains, locus YOR184W, strain ser1, stronger effect = lower value 1.02 | S. cerevisiae deletion strains, locus YOR231W, strain MKK1, stronger effect = lower value 1.06 | S. cerevisiae deletion strains, locus YOR290C, strain snf2, stronger effect = lower value 0.979 | S. cerevisiae deletion strains, locus YOR316C, strain cot1, stronger effect = lower value 0.992 | S. cerevisiae deletion strains, locus YPL078C, strain atp4, stronger effect = lower value 0.988 | S. cerevisiae deletion strains, locus YPL106C, strain sse1, stronger effect = lower value 0.94 | S. cerevisiae deletion strains, locus YPL240C, strain hsp82, stronger effect = lower value 1.01 | S. cerevisiae deletion strains, locus YPL256C, strain CLN2, stronger effect = lower value 1.06 | S. cerevisiae deletion strains, locus YPR119W, strain clb2, stronger effect = lower value 0.994 | S. cerevisiae deletion strains, locus YPR141C, strain kar3, stronger effect = lower value 0.997 | S. cerevisiae deletion strains, locus YPR163C, strain tif3, stronger effect = lower value 0.986 | S. cerevisiae deletion strains, locus YPR167C, strain met16, stronger effect = lower value 0.998 | S. cerevisiae deletion strains, strain wtn01, stronger effect = lower value 1 | S. cerevisiae strains, strain wild type, stronger effect = lower value 1.01
1 (inactive) and 0.35 (active): S. cerevisiae deletion strains, locus YJR075W, strain HOC1, stronger effect = lower value
